# Source: publication PMC7862700, “An all-to-all approach to the identification of sequence-specific readers for epigenetic DNA modifications on cytosine”
# What was measured:
# Test in all cases: DAPPL (digital affinity profiling via proximity ligation, sequencing); 10 mM Tris-HCl pH 7.5, 50 mM NaCl, 1 mM DTT, 4% glycerol, room temperature, 30 min; GST-TFs on glutathione beads, 16-mer random dsDNA library, 0.1% formaldehyde crosslink after washing; high values mean tight binding
# Settings in all cases: protein: recombinant; tags: N-terminal GST; dsDNA, one strand shown
# FLI1 = biological target: T1, FLI1 (Homo sapiens, UniProt Q01543 1-452)
# T1 sequence: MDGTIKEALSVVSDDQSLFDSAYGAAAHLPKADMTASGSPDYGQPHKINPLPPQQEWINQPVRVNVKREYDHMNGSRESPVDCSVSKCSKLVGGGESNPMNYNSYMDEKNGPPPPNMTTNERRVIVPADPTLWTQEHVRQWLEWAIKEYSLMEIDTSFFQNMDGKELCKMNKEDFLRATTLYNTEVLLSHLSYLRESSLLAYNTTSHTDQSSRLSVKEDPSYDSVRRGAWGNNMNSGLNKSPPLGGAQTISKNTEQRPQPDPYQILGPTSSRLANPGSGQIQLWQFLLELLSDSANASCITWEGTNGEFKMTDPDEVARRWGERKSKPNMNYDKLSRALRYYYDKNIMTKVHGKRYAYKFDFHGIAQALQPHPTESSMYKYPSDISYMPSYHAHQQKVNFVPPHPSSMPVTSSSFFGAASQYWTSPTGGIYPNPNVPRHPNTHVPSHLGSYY
# Method in brief: (§1)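 Pools of DNA-barcoded human transcription factors, expressed in yeast as GST fusions on glutathione beads and combined with a tag-only sample, were incubated with 200 nmole of a 16-mer random double-stranded DNA library. Incubation took 30 min at room temperature in Tris/NaCl/DTT/glycerol buffer and was followed by washing, 0.1% formaldehyde crosslinking, proximity ligation (BsaI/T4 ligase, 1 h, 37 °C), PCR amplification and sequencing on an Illumina NextSeq500. Binding signal is the ratio of a hexamer's read frequency for a factor to its frequency for the tag-only sample.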
# ELK1 = biological target: T2, ELK1 (Homo sapiens, UniProt P19419 1-428)
# T2 sequence: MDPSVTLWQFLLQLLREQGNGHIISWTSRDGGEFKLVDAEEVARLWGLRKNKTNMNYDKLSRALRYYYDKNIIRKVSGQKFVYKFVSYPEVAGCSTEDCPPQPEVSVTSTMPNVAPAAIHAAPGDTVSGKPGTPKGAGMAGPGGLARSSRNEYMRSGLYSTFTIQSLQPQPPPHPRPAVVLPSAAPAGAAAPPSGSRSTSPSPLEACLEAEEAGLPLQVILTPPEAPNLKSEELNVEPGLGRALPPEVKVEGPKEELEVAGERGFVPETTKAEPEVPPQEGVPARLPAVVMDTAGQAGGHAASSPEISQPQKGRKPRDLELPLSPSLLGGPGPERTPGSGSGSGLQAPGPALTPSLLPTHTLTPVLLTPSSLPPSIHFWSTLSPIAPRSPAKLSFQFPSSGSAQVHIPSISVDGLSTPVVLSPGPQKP
# Method in brief: as §1
# GABPA = biological target: T3, GABPA (Homo sapiens, UniProt Q06546 1-454)
# T3 sequence: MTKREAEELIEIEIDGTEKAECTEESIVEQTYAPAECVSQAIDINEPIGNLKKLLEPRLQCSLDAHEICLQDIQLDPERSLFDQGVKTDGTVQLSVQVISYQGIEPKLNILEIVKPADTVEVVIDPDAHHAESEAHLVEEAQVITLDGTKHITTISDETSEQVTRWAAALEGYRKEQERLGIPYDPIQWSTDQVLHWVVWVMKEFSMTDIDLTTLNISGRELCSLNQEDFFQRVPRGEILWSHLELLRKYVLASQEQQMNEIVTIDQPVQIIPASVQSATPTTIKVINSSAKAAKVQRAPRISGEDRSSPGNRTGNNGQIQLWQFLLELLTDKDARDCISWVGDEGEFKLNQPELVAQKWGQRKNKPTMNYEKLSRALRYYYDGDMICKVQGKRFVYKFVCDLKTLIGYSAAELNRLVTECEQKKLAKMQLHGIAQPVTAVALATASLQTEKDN
# Method in brief: as §1
# ERG = biological target: T4, ERG (Homo sapiens, UniProt P11308 1-479)
# T4 sequence: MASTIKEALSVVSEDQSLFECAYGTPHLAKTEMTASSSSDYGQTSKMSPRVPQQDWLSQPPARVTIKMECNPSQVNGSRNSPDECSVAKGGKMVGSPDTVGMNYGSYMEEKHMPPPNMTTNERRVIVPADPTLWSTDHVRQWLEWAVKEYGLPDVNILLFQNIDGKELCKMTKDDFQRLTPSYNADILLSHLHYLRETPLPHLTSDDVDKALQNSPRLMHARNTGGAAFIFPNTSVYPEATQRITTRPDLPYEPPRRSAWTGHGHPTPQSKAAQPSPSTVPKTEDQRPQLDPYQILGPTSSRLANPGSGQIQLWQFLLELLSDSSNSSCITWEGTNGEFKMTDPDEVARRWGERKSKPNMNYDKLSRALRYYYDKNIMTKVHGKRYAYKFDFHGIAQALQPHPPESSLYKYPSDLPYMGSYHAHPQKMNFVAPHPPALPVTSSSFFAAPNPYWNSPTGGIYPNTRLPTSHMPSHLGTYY
# Method in brief: as §1
# ELF1 = ELF1 (Homo sapiens, UniProt P32519 1-619)
# Sequence of ELF1 (P32519 whole entry): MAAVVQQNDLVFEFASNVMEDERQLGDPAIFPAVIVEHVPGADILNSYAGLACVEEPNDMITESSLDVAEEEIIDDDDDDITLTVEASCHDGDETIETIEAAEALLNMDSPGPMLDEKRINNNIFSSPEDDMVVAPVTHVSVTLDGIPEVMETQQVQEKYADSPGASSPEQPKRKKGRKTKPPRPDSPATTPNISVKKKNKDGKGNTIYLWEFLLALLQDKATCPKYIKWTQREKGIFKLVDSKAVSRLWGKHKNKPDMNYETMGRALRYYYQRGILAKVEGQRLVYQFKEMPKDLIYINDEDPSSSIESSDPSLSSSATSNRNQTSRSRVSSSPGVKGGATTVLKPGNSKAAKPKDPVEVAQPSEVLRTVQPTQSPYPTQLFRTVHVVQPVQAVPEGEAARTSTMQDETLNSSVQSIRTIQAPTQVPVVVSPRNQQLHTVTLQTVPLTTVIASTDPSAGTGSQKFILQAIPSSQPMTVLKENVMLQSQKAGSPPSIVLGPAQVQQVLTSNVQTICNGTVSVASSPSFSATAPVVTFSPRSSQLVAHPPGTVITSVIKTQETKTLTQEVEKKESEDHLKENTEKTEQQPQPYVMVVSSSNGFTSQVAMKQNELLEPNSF
# Method in brief: as §1
# EHF = biological target: T5, EHF (Homo sapiens, UniProt Q9NZC4 1-300)
# T5 sequence: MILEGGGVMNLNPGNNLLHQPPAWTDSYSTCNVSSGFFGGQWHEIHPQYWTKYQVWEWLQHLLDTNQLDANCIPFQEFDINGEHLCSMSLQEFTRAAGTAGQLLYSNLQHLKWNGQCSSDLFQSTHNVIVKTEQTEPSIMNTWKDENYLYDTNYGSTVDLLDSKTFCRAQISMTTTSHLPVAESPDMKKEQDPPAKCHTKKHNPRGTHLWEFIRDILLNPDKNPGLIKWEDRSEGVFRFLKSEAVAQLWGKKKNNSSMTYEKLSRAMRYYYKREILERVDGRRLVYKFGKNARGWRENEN
# Method in brief: as §1
# SPI1 = SPI1 (Homo sapiens, UniProt P17947 1-270)
# Method in brief: as §1
# SPIB = SPIB (Homo sapiens, UniProt Q01892 1-262)
# Sequence of SPIB (Q01892 whole entry): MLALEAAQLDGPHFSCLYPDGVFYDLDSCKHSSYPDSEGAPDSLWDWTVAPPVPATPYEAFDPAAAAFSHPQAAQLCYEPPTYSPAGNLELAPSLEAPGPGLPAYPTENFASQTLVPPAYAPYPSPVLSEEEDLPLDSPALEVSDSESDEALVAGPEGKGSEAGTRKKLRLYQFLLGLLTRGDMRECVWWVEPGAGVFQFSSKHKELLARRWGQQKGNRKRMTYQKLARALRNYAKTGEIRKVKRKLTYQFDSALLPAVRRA
# Method in brief: as §1
# ELK3 = biological target: T6, ELK3 (Homo sapiens, UniProt P41970 1-407)
# T6 sequence: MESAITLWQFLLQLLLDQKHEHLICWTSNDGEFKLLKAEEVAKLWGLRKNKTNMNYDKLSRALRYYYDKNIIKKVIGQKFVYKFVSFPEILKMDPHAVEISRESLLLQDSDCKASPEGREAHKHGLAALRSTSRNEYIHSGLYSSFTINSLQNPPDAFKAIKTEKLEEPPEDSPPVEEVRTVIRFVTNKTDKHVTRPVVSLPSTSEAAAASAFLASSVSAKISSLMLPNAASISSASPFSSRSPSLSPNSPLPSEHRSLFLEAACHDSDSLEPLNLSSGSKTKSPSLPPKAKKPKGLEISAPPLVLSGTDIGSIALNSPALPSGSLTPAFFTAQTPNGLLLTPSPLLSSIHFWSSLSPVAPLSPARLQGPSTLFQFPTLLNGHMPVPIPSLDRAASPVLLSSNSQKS
# Method in brief: as §1
sequence,measurement,setting,value
ATGGAA,binding signal,FLI1,"1.17 fold enrichment (6-mer frequency, TF over GST control)"
same,binding signal,ELK1,"1.11 fold enrichment (6-mer frequency, TF over GST control)"
same,binding signal,GABPA,"1.18 fold enrichment (6-mer frequency, TF over GST control)"
same,binding signal,ERG,"1.26 fold enrichment (6-mer frequency, TF over GST control)"
same,binding signal,ELF1,"1.16 fold enrichment (6-mer frequency, TF over GST control)"
same,binding signal,EHF,"1.2 fold enrichment (6-mer frequency, TF over GST control)"
same,binding signal,SPI1,"1.18 fold enrichment (6-mer frequency, TF over GST control)"
same,binding signal,SPIB,"1.19 fold enrichment (6-mer frequency, TF over GST control)"
same,binding signal,ELK3,"1.11 fold enrichment (6-mer frequency, TF over GST control)"
